Assay results as given in PubChem BioAssay AID504339 (National Center for Advancing Translational Sciences (NCATS), 2011).
About 17,000 (4.4%) of roughly 390,000 compounds were called active. A call without a number means that no potency is given here. Another 8% or so got no clear call; they are omitted. The call rests on the fitted dose curve; in most records, active means well fitted inhibition curve with a large enough effect; inconclusive means small, poorly fitted or top-dose-only effect; inactive means no such curve, though single readings can be large or run the other way. The sample as a whole holds a higher share of actives than the screen did.
Further: nearly all actives have a fitted effect of over 50% in size.
Potency means the concentration at half of the fitted maximal effect.

These compounds were tested against Lysine-specific demethylase 4A (Homo sapiens) (UniProt O75164) (assay: qHTS Assay for Inhibitors of JMJD2A-Tudor Domain). Settings: AlphaScreen JMJD2A-Tudor / H3K4me3 peptide binding; series mostly up to 114 µM.
Chain of Lysine-specific demethylase 4A (Homo sapiens) (O75164 whole entry, looked up, the tested form may be a part): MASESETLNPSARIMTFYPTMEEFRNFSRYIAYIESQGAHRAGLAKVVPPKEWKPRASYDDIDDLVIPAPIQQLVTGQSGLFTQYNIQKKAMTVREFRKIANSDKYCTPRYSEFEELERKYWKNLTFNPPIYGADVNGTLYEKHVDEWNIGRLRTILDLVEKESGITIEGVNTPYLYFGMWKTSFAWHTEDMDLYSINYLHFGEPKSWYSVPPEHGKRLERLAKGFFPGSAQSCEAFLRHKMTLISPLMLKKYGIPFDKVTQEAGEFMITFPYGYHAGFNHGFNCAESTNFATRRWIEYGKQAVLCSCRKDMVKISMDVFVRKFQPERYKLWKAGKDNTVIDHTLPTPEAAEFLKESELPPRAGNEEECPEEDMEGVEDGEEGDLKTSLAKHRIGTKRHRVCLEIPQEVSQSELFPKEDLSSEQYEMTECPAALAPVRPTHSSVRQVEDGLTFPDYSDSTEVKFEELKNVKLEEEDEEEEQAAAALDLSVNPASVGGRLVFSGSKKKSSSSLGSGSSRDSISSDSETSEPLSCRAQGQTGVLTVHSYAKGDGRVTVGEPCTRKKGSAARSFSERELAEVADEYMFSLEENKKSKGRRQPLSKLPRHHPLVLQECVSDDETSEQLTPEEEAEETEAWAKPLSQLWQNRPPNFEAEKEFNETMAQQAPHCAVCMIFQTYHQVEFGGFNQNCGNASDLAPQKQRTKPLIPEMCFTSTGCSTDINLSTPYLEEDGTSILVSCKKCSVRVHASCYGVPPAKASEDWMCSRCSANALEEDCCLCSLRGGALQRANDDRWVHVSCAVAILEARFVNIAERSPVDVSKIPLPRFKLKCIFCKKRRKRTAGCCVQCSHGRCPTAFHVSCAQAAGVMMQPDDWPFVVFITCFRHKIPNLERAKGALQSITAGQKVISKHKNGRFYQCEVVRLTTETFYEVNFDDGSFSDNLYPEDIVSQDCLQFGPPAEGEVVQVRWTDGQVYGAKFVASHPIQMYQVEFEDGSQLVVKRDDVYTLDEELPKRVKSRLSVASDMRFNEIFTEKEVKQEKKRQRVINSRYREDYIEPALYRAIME
For `C=Cc1ccc(Cn2c(C(=O)O)c(CNC3CCCC3)c3ccc(C)cc32)cc1`, the Potency was “inactive”. In the case of `COc1ccccc1-c1nc(C(F)(F)F)c(OC)o1`, the Potency is reported as “inactive”. `Cc1ccc(-n2c(C)cc(C(=O)CSc3nnc4ccccn34)c2C)cc1` was tested, and the Potency was “inactive”. For `COC(=O)c1ccc(C(NC(=O)OCc2ccccc2)/C(C)=C/[C@@H](C)C(=O)NCc2ccc(OC)c(OC)c2)cc1` (some centres not stated), the Potency was “inactive”. `Cc1ccc(C(=O)N2CC(=O)Nc3ccc(F)cc3C2c2ccc(F)cc2)cc1` (configuration not stated) was tested, and the Potency was “inactive”. In the case of `Cc1ccc(C)c(Oc2c(C(F)(F)F)oc3c(CN4CCN(C)CC4)c(O)ccc3c2=O)c1`, the Potency is reported as “inactive”. With `CCc1ccccc1NC(=O)c1cnn(-c2ccc(F)cc2)c1C1CCNCC1` the Potency was “inactive”. `CCOC(=O)C1Nc2ccc(C(F)(F)F)cc2C2C=CCC12` (configuration not stated) was tested, and the Potency was 50.1 µM (active). In the case of `COC1C(CO)OC(n2cnc3c(=S)nc(N)[nH]c32)C1O` (configuration not stated), the Potency is reported as 17.8 µM (active). For `CN1CCN(c2oc(-c3ccc(COc4ccc(Cl)cc4)o3)nc2C#N)CC1`, the Potency was 39.8 µM (active). `CCCCOc1ccc(C(C)(O)CCN2CCOCC2)cc1` (configuration not stated) was tested, and the Potency was “inactive”. For `Cc1cc(C)cc(NC(=O)CCS(=O)(=O)c2cc3c4c(c2)CCN4C(=O)CC3)c1`, the Potency was “inactive”. `CCC(Sc1nc2n[nH]c(C)c2c(=N)n1-c1ccccc1Cl)C(=O)N(CC)CC` (configuration not stated) was tested, and the Potency was “inactive”. With `CCc1nnc(NC(=O)c2ccc(S(=O)(=O)NC3CCCCC3)cc2)s1` the Potency was “inactive”. `CC(C)c1ccc(NC(=S)NC2CC3C=CC2C3)cc1` (configuration not stated) was tested, and the Potency was “inactive”. In the case of `Cc1cc(Cl)ccc1OCC(=O)N(Cc1ccc(N(C)C)cc1)C1CCS(=O)(=O)C1` (configuration not stated), the Potency is reported as 50.1 µM (active). With `O=C(CCCCn1c(=O)c2ccccc2n(CC(=O)Nc2cccc(C(F)(F)F)c2)c1=O)NCc1ccc2c(c1)OCO2` the Potency was “inactive”. `O=C(Nc1ccc(C(=O)OCc2cc(=O)n3nc(C4CC4)sc3n2)cc1)c1ccc(F)cc1` was tested, and the Potency was “inactive”. For `COc1ccc(CCNC(=O)COC(=O)C2CC2C)cc1` (configuration not stated), the Potency was “inactive”. For `COc1ccc(OCC(=O)OCCN(C)C)cc1`, the Potency was “inactive”. `O=C(NCCCO)C(=O)Nc1c2c(nn1-c1ccccc1)CSC2` was tested, and the Potency was “inactive”. For `COc1ccc(N2CCN(C(=O)C3CCN(S(=O)(=O)c4ccc(C)cc4)CC3)CC2)cc1`, the Potency was 39.8 µM (active). In the case of `Cc1ccc2c(Cl)c(C(=O)NCCCn3ccnc3)sc2c1`, the Potency is reported as “inactive”. For `Cn1c(=O)c2c(nc(SCC(=O)Nc3ccc(F)cc3)n2Cc2ccc(Cl)cc2)n(C)c1=O`, the Potency was “inactive”. With `Cc1ccc(CN(C(=O)COc2ccc(Cl)cc2C)C2CCS(=O)(=O)C2)o1` (configuration not stated) the Potency was 11.2 µM (active). With `Cc1c(Cl)cccc1NC(=O)N1CCN(C(=O)c2nsc3ccccc23)CC1` the Potency was “inactive”. `CC1CCCN(CCOCCOc2ccccc2-c2ccccc2)C1` (configuration not stated) was tested, and the Potency was 20 µM (active). `COc1ccc(Cl)cc1NC(=O)c1sc2nc3c(cc2c1N)CN(C)CC3` was tested, and the Potency was “inactive”. In the case of `CC1(C)Cc2c(sc(NC(=O)C(=O)N3CCOCC3)c2C#N)CO1`, the Potency is reported as 14.1 µM (active). In the case of `Cn1c(SCC(=O)C(C)(C)C)nnc1-c1ccccn1`, the Potency is reported as “inactive”. In the case of `O=C(NCC(c1ccc(Cl)cc1)N1CCOCC1)c1ccccc1F` (configuration not stated), the Potency is reported as “inactive”. For `CC(=O)N1CCCc2cc(S(=O)(=O)Nc3ccc(Cl)cc3F)ccc21`, the Potency was “inactive”. In the case of `CCC1CCCCN1C(=S)Nc1ccc(C(C)=O)cc1` (configuration not stated), the Potency is reported as “inactive”. `CC1=C/C(=N\OS(=O)(=O)c2ccccc2)C=CC1=O` was tested, and the Potency was 22.4 µM (active). In the case of `Cc1cc(C)nc(S/C=C/C(=O)c2ccccc2)n1`, the Potency is reported as “inactive”. For `COc1ccc(CCNC(=O)COC(=O)c2cc(=O)c3ccccc3o2)cc1`, the Potency was “inactive”. With `CC(C)(C)c1ccc(C(=O)Nc2ccc3c(c2)CCCN3C(=O)c2cccs2)cc1` the Potency was “inactive”. With `Cc1ccc(Cl)cc1N1CCN(C(=O)CN2C(=O)COc3ccc(S(=O)(=O)N4CCOCC4)cc32)CC1` the Potency was “inactive”. In the case of `CCCN(C(=O)Cn1cc(S(=O)(=O)N2CCN(c3ccccc3F)CC2)c2ccccc2c1=O)c1cccc(C)c1`, the Potency is reported as “inactive”. For `COc1cc(C(=O)N(Cc2ccc(N(C)C)cc2)C2CCS(=O)(=O)C2)cc(OC)c1OC` (configuration not stated), the activity change, negative = inhibition was -6.11% [at 11.4 µM] (inactive). With `Cc1cccc(NC(=O)Cn2nc(-c3ccc(Cl)cc3)c3ccccc3c2=O)c1` the Potency was “inactive”. In the case of `CCOC(=O)N1CCc2c(sc3c2c(=O)n(-c2ccc(CC)cc2)c(=O)n3C)C1`, the Potency is reported as “inactive”. `O=[N+]([O-])c1cccc(S(=O)(=O)NCc2ccccn2)c1` was tested, and the Potency was “inactive”. In the case of `CCc1ccc(OCC(=O)N(Cc2ccccc2)C2CCS(=O)(=O)C2)cc1` (configuration not stated), the Potency is reported as “inactive”. For `Cc1noc(/C=C/N(C)C)c1S(=O)(=O)N1CCCC(C(=O)Nc2cccc(F)c2)C1` (configuration not stated), the Potency was “inactive”. `COc1ccc(CN2C(=O)C(NC(=O)c3cccc(C)c3)(C(F)(F)F)N=C2c2ccccc2)cc1` (configuration not stated) was tested, and the Potency was “inactive”. For `CCN(CC)c1ccc(NC(=O)CN2C(=O)c3cccnc3Oc3ccc(Cl)cc32)c(C)c1`, the Potency was “inactive”. `COc1cc(OC)cc(-c2c(-c3cccs3)c3cc(-c4ccc(OC)nc4)ccc3n2C)c1` was tested, and the Potency was “inactive”. For `Cc1ccccc1OCC(=O)Nc1nnc(S(=O)(=O)N2CCCC2)s1`, the Potency was “inactive”. For `CCC(=O)Nc1ccc(C)cc1-c1nc2ccccc2n(Cc2ccccc2)c1=O`, the Potency was “inactive”. For `CCN1C(=O)[C@@H]2[C@@H](c3ccc(-c4ccc(OC)cc4)c(OC)c3)N3CCC[C@@]3(C(=O)OC)[C@@H]2C1=O`, the Potency was “inactive”. `Cn1ccc(=Nc2ccc(NC(=O)c3ccc(N=c4ccn(C)c5ccc([N+](=O)[O-])cc45)cc3)cc2)cc1` was tested, and the Potency was 56.2 µM (active). For `CSC1=N/C(=C\C=C\c2cccs2)C(=O)S1`, the Potency was 12.6 µM (active). With `Cc1ccc(NC(=O)NC(=O)N(C2CCCCC2)S(=O)(=O)c2ccccc2)cc1` the Potency was 70.8 µM (active). For `CSc1ccc(CCNC(=O)c2cnn(-c3ccccc3)c2-n2cccc2)cc1`, the Potency was “inactive”. With `Clc1cccc(Cl)c1OCCOCCNCc1ccccc1` the Potency was 20 µM (active). For `O=C(c1ccc(S(=O)(=O)N2CCCC2)cc1)N1CCN(c2ccccc2F)CC1`, the Potency was “inactive”. `CCC1=Nc2cc(C(=O)NCCCOC(C)C)ccc2Sc2ccc(C)cc21` was tested, and the Potency was “inactive”. For `COc1cc(/C=C2\C(=N)N3N=C(CC(=O)N4CCOCC4)SC3=NC2=O)cc(OC)c1OC`, the Potency was “inactive”. With `COc1ccc(OC)c(NC(=O)CSc2nc3ccccc3nc2N2CCCCC2)c1` the Potency was “inactive”. With `CCc1nnc(SCC(=O)Nc2cc(OC)ccc2OC)nc1CC` the Potency was “inactive”. `CC(=O)NC(Cc1ccccc1)C(=O)NC1CCN(c2ncccc2[N+](=O)[O-])CC1` (configuration not stated) was tested, and the Potency was “inactive”.
